# Assay: small-molecule microarray binders of probe aEGFR, primary screen, biochemical, biotinylated probe, 635/667 nm fluorescence (AID 1097);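 further: probe is a biotinylated anti-EGFR antibody binding compounds printed on slides; score combines fluorescence near 667 nm and signal to noise of each spot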
# Settings: higher = more signal
row,Compound,composite z-score
1,COc1ccc(O[C@H]2C=C[C@@H](c3ccccc3)O[C@@H]2CON=CC[C@@H]2C=C[C@H](OC(C)=O)[C@@H](COC(C)=O)O2)cc1,-0.0267
2,CO[C@H]1COC(=O)CC=C[C@@H](C)[C@H](NS(=O)(=O)c2ccc(C)cc2)COC(=O)CCC[C@@H]1C,-0.067
3,CON=CC[C@@H]1C=C[C@H](OC(C)=O)[C@@H](COC(C)=O)O1,-0.184
4,C=COC[C@@H]1CN2[C@@H](CC[C@@H](C)[C@@H]2c2ccc(Br)cc2)C(=O)O1,-0.267
5,O=C1[C@H]2[C@H]3[C@H](O)[C@H](O)CC(=NOCc4ccccc4)[C@@H]3CC[C@H]2C(=O)N1Cc1ccc2c(c1)OCO2,0.0761
6,COC(=O)NCC=Cc1nc(CCCO)co1,0.0678
7,CO[C@H]1COC(=O)CC=C[C@H](C)[C@@H](OC)COC(=O)[C@@H](C)COC(=O)CC=C[C@@H]1C,-0.0171
8,COC(=O)[C@@H]1CC[C@H](C)[C@@H](c2ccc(C)cc2)N1C(=O)c1ccc(C=NOC[C@@H](C)[C@H](OCc2ccccc2)C(C)C)cc1,0.102
9,COC(=O)CC=C[C@@H](C)[C@@H](C=NO[C@@H]1O[C@H](COC(C)=O)[C@@H](OC(C)=O)[C@H](OC(C)=O)[C@H]1OC(C)=O)NS(=O)(=O)c1ccc(C)cc1,-0.152
10,CCOC(=O)[C@H](CC(C)C)NC(=O)CCC1CC(OC(=O)NCc2cccc3ccccc23)CC2(CCCC(COC(=O)NCCOc3ccccc3)O2)O1 (stereo partly specified),-0.171
11,COc1cccc([C@H]2Oc3ccc(OC)cc3C(=NO[C@@H](C)c3cn([C@H](CO)Cc4ccccc4)nn3)[C@@H]2O)c1,-0.18

# — PubChem BioAssay
